Experimental data as given in ChEMBL document CHEMBL1961873, “Compounds: GSK PKIS; Assays: Nanosyn kinase panel” (2012).

How the values were obtained:
[1] = target: T1, Mitogen-activated protein kinase 12 (Homo sapiens) (UniProt P53778); conditions: at 1 µM;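 note: values are averaged p38gamma kinase inhibition readings, compounds tested at 1 µM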
T1 sequence (whole entry): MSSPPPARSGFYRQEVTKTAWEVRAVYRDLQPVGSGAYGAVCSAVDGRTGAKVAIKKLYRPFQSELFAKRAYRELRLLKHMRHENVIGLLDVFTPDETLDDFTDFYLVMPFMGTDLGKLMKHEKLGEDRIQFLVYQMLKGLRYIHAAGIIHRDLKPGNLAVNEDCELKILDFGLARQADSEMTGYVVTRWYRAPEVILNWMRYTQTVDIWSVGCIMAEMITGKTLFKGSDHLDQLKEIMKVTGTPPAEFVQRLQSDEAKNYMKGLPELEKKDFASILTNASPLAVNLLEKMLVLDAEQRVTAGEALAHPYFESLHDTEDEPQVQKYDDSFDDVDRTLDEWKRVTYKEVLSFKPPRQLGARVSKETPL

[2] = target: SRSF protein kinase 1 (Homo sapiens) (UniProt Q96SB4); conditions: at 0.1 µM
[3] = target: SRSF protein kinase 1 (Homo sapiens) (UniProt Q96SB4); conditions: at 1 µM
[4] = target: Phosphatidylinositol 4,5-bisphosphate 3-kinase catalytic subunit alpha isoform (Homo sapiens) (UniProt P42336); conditions: at 0.1 µM
[5] = target: Phosphatidylinositol 4,5-bisphosphate 3-kinase catalytic subunit alpha isoform (Homo sapiens) (UniProt P42336); conditions: at 1 µM
[6] = target: T2, Phosphatidylinositol 4,5-bisphosphate 3-kinase catalytic subunit delta isoform (Homo sapiens) (UniProt O00329); conditions: at 0.1 µM
T2 sequence (whole entry): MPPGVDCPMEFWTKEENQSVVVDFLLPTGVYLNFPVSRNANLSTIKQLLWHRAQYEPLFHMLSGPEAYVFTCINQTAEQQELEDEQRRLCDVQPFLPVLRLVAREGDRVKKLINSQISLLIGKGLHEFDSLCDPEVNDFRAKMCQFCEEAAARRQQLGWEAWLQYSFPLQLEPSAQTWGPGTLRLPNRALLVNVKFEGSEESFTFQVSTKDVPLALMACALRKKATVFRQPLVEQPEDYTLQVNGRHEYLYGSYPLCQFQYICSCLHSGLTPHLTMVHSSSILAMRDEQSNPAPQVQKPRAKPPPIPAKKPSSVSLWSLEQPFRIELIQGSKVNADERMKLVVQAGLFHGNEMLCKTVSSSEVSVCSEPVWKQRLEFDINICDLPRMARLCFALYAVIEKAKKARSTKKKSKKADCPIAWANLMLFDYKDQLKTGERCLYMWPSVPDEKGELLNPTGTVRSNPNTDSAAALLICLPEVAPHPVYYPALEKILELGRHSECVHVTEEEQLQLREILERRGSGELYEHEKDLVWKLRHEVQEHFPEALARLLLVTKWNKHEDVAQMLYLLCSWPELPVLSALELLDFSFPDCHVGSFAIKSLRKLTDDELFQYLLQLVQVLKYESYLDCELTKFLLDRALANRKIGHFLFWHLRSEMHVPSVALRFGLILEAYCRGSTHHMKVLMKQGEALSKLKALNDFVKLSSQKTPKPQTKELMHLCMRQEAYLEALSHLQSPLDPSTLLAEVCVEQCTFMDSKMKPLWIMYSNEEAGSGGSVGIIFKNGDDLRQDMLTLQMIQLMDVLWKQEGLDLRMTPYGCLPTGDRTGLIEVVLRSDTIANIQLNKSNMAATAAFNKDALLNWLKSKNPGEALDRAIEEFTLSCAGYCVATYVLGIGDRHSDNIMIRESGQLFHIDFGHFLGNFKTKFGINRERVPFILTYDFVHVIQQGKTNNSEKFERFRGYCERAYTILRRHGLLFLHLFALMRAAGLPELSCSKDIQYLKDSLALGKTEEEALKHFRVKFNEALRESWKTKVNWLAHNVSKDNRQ

[7] = target: T2, Phosphatidylinositol 4,5-bisphosphate 3-kinase catalytic subunit delta isoform (Homo sapiens); conditions: at 1 µM
[8] = target: Phosphatidylinositol 4-kinase beta (Homo sapiens) (UniProt Q9UBF8); conditions: at 0.1 µM
[9] = target: Phosphatidylinositol 4-kinase beta (Homo sapiens) (UniProt Q9UBF8); conditions: at 1 µM
[10] = target: Sphingosine kinase 1 (Homo sapiens) (UniProt Q9NYA1); conditions: at 0.1 µM
[11] = target: Sphingosine kinase 1 (Homo sapiens) (UniProt Q9NYA1); conditions: at 1 µM
[12] = target: T3, Sphingosine kinase 2 (Homo sapiens) (UniProt Q9NRA0); conditions: at 0.1 µM
T3 sequence (whole entry): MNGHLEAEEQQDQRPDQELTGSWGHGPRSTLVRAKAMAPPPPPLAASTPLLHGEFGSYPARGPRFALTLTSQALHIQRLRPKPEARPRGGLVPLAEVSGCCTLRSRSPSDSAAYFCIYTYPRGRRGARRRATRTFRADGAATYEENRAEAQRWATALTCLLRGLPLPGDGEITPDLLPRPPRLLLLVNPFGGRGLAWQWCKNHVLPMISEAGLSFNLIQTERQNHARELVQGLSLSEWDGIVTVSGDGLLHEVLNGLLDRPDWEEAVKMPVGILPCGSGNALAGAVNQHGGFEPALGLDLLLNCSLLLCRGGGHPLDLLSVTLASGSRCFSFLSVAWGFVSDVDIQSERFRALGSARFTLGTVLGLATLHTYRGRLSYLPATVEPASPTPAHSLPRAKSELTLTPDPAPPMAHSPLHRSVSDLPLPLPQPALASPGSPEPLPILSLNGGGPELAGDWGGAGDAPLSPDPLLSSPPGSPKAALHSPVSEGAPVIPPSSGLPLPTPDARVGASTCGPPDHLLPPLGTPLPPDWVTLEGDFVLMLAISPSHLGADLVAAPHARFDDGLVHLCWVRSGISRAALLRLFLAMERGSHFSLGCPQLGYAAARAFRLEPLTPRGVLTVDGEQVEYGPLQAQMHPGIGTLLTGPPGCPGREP

[13] = target: T3, Sphingosine kinase 2 (Homo sapiens); conditions: at 1 µM
[14] = target: Casein kinase II subunit alpha (Homo sapiens) (UniProt P68400); conditions: at 0.1 µM
[15] = target: Casein kinase II subunit alpha (Homo sapiens) (UniProt P68400); conditions: at 1 µM
[16] = target: T4, Inhibitor of nuclear factor kappa-B kinase subunit alpha (Homo sapiens) (UniProt O15111); conditions: at 0.1 µM
T4 sequence (whole entry): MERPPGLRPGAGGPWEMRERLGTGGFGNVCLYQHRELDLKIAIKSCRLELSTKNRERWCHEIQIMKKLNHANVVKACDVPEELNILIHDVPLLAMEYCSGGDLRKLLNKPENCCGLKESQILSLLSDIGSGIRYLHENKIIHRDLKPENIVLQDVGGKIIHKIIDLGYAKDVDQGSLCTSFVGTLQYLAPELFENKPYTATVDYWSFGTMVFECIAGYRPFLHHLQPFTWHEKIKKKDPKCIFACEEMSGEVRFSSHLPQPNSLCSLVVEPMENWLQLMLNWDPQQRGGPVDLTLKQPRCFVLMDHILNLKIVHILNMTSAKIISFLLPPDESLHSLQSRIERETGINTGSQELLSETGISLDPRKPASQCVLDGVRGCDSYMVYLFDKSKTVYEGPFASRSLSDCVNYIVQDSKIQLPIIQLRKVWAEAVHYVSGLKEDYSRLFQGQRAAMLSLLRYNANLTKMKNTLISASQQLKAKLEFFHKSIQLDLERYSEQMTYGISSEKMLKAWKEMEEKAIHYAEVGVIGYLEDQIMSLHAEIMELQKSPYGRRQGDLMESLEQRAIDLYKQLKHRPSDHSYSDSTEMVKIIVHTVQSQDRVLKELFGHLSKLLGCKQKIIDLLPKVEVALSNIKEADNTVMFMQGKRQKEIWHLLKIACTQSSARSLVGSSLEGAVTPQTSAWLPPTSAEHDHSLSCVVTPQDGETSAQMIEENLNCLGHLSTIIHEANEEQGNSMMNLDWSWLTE

[17] = target: T4, Inhibitor of nuclear factor kappa-B kinase subunit alpha (Homo sapiens); conditions: at 1 µM
[18] = target: T5, Inhibitor of nuclear factor kappa-B kinase subunit beta (Homo sapiens) (UniProt O14920); conditions: at 0.1 µM
T5 sequence (whole entry): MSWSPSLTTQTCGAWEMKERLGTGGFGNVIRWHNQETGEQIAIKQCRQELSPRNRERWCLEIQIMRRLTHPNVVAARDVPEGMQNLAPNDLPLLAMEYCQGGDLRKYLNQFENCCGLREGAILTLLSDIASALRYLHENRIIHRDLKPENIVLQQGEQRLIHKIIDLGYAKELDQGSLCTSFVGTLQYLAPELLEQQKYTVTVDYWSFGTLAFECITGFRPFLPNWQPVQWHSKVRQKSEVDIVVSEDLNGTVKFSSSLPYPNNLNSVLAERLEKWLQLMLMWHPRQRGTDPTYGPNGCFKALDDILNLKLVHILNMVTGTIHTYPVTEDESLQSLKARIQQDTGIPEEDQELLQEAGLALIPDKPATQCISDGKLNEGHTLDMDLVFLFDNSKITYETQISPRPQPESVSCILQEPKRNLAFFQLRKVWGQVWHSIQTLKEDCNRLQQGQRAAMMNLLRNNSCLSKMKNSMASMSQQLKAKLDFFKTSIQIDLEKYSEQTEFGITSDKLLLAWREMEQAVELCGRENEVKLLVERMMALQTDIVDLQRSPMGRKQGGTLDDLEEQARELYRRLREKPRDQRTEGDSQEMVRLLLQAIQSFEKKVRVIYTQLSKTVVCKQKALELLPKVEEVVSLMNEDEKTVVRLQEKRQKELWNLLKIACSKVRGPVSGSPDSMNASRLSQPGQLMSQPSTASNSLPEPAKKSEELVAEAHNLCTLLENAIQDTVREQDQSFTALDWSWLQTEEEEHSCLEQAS

[19] = target: T5, Inhibitor of nuclear factor kappa-B kinase subunit beta (Homo sapiens); conditions: at 1 µM
[20] = target: T6, Inhibitor of nuclear factor kappa-B kinase subunit epsilon (Homo sapiens) (UniProt Q14164); conditions: at 0.1 µM;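 note: mean inhibition of IKKε reported, from the GSK PKIS dataset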
T6 sequence (whole entry): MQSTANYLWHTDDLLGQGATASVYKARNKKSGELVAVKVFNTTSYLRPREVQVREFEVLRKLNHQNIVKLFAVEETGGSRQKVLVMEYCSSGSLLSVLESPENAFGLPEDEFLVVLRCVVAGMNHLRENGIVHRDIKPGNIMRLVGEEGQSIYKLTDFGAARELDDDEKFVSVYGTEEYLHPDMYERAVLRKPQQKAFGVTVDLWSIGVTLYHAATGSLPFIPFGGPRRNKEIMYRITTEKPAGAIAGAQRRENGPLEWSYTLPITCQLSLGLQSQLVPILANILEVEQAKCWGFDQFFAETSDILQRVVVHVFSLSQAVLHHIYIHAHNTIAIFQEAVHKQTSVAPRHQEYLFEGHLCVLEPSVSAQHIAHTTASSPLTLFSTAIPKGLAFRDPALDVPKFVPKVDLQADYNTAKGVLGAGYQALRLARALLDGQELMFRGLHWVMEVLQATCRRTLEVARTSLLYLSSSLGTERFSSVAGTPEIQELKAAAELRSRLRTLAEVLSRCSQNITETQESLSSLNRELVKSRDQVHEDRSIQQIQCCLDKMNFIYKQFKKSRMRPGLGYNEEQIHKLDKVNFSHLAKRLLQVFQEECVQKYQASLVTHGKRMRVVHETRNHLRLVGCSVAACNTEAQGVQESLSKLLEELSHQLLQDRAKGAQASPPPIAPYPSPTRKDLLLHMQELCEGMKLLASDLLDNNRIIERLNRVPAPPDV

Sequence of Sphingosine kinase 1 (Homo sapiens) (Q9NYA1 whole entry): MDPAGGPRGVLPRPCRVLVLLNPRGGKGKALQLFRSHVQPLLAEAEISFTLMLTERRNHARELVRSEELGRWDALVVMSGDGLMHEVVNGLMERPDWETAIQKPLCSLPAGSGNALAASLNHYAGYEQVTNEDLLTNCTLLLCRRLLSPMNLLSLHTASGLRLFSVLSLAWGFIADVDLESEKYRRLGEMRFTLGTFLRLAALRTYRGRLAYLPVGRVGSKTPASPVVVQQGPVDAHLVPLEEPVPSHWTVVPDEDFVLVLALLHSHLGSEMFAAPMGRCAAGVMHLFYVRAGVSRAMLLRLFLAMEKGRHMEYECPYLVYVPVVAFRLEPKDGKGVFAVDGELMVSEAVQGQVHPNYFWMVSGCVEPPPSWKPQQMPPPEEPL
Sequence of Casein kinase II subunit alpha (Homo sapiens) (P68400 whole entry, looked up): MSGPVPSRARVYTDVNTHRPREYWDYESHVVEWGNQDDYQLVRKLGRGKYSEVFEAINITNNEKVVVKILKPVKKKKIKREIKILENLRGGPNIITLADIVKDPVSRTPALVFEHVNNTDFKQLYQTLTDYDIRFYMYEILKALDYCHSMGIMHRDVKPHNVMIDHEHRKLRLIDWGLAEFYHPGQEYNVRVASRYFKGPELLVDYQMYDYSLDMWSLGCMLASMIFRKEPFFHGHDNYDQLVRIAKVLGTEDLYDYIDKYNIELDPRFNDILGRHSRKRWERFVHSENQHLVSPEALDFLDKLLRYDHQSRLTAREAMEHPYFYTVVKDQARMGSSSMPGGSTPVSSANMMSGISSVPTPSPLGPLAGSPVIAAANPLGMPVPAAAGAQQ
Sequence of Phosphatidylinositol 4-kinase beta (Homo sapiens) (Q9UBF8 2-816 limits assumed): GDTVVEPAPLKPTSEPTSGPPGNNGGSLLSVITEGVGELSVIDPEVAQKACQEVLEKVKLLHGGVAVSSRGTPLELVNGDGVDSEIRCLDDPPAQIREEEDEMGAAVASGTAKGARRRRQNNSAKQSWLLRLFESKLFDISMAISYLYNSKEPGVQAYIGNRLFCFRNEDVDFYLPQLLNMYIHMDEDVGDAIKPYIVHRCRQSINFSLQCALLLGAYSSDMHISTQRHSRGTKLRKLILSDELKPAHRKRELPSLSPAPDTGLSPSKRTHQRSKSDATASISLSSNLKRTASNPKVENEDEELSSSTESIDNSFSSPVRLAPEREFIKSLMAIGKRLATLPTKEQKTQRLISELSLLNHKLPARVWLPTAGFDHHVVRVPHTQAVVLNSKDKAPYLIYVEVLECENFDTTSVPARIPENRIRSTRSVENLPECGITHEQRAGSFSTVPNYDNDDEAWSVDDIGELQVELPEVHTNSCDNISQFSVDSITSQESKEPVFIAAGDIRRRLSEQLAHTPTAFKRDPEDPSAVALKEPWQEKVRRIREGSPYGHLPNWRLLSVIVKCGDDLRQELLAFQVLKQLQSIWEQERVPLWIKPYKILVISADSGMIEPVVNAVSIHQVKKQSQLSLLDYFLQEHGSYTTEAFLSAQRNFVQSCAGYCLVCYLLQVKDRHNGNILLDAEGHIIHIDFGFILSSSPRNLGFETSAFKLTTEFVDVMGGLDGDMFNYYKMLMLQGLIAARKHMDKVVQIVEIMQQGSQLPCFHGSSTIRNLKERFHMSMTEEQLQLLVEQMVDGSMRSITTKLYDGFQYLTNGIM
Sequence of SRSF protein kinase 1 (Homo sapiens) (Q96SB4 whole entry, canonical isoform): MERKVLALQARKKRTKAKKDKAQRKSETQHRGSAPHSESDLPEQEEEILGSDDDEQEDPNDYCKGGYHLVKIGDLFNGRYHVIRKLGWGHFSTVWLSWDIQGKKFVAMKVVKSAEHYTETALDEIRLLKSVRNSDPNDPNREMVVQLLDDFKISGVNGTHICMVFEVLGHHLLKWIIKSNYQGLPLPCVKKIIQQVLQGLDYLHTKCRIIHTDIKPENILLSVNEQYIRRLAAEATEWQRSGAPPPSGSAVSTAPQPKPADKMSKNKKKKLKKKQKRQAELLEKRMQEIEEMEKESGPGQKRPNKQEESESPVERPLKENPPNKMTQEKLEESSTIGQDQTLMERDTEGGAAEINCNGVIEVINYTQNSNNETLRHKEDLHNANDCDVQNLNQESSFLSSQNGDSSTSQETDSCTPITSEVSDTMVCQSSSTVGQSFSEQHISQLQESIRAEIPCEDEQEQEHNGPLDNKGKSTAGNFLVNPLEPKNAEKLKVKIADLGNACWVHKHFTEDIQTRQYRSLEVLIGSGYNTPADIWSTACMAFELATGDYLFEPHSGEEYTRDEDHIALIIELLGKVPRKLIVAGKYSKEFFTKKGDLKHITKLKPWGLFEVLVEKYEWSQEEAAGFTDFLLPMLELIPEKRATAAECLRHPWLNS
Sequence of Phosphatidylinositol 4,5-bisphosphate 3-kinase catalytic subunit alpha isoform (Homo sapiens) (P42336 whole entry, canonical isoform): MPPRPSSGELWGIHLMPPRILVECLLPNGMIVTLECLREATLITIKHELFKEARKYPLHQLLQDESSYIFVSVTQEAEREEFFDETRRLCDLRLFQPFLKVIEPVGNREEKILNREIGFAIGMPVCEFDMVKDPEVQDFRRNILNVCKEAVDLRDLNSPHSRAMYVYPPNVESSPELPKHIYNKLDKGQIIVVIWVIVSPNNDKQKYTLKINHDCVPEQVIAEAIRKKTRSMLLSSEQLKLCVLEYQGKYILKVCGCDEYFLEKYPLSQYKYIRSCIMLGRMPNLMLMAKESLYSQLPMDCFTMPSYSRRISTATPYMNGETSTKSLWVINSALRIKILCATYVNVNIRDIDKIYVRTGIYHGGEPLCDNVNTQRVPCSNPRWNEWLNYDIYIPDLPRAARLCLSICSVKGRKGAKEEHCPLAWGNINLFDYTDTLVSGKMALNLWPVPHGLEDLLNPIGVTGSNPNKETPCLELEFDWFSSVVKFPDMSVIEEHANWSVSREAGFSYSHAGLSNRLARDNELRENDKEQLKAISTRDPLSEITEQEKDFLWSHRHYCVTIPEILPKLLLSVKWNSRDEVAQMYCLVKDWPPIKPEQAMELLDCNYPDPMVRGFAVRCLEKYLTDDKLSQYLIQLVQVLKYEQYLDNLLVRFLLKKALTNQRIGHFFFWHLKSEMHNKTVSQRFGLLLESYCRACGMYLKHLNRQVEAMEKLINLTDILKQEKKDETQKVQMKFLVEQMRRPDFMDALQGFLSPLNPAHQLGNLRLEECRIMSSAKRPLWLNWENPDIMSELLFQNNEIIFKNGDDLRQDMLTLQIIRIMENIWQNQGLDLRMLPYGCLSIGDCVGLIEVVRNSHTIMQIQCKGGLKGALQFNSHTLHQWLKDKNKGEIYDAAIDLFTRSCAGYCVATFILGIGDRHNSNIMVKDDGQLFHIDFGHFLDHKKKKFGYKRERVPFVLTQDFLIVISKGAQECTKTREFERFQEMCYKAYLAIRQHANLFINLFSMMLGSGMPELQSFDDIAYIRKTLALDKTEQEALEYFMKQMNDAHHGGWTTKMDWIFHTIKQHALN

Structure (SMILES) | inhibition [1] [%] | inhibition [2] [%] | inhibition [3] [%] | inhibition [4] [%] | inhibition [5] [%] | inhibition [6] [%] | inhibition [7] [%] | inhibition [8] [%] | inhibition [9] [%] | inhibition [10] [%] | inhibition [11] [%] | inhibition [12] [%] | inhibition [13] [%] | inhibition [14] [%] | inhibition [15] [%] | inhibition [16] [%] | inhibition [17] [%] | inhibition [18] [%] | inhibition [19] [%] | inhibition [20] [%]
NC(=O)c1sc(-n2cnc3ccc(C(F)(F)F)cc32)cc1OCc1ccccc1Br | 2.37 | -1.69 | -2.85 | 3.78 | 4.29 | 1.52 | 4.21 | -2.33 | -2.08 | 2.38 | -0.89 | -0.23 | -0.48 | 3.45 | 5.66 | 12.5 | 11.2 | 6.41 | 6.44 | 5.17
COc1cc(/C=N/Nc2ncnc3[nH]ncc23)ccc1O | 2.2 | -1.89 | 2.08 | 10.2 | 44.2 | 3.6 | 20.3 | 6.86 | 30.9 | -1.46 | -2.47 | 0.06 | 0.42 | 8.38 | 34.8 | 14.9 | 62 | 5.05 | 13.6 | 0.87
NS(=O)(=O)c1ccc(N/N=C2\C(=O)Nc3ccc4ncccc4c32)cc1 | 18.9 | -3.05 | -3.18 | 1.35 | 7.38 | 1.9 | 8.23 | 1.16 | 0.49 | -2.17 | -1.18 | 0.16 | 7.47 | 5.01 | 32.2 | 9.67 | 20 | 4.79 | 26 | 8.67
COc1cccc(-c2c[nH]c3c(N/N=C/c4ccncc4)ncnc23)c1 | 14.7 | 0.71 | -1.68 | 1.14 | 4.14 | 0.94 | 3.3 | -3.02 | 0.08 | -4.21 | 0.2 | 1.73 | -1 | 8.8 | 43.7 | 9.76 | 9.01 | 2.82 | 1.73 | 2.96
CCCN1CCC(c2ccc(Nc3nc(Nc4cc(F)ccc4C(N)=O)c4cc[nH]c4n3)c(OC)c2)CC1 | 2.82 | -0.15 | 12.7 | 3.82 | 3.17 | 2.18 | 13.3 | -9.61 | -8.79 | -0.97 | -2.44 | 0 | 0 | 32.4 | 70.3 | 2.7 | 18.7 | 0.13 | 7.11 | 6.68
